TRPML1 agonist = agonists of human TRPML1 channel; Q9GZU1; activation, % (no concentration beside the values); TRPML1-expressing cells, Ca2+ dye fluorescence, FDSS; AID 624414; hit rate 0.12% among 410,000; in the data active = activation above about 50%; inconclusive = mostly about 30% to 49%
Target sequence (Q9GZU1 whole entry, looked up): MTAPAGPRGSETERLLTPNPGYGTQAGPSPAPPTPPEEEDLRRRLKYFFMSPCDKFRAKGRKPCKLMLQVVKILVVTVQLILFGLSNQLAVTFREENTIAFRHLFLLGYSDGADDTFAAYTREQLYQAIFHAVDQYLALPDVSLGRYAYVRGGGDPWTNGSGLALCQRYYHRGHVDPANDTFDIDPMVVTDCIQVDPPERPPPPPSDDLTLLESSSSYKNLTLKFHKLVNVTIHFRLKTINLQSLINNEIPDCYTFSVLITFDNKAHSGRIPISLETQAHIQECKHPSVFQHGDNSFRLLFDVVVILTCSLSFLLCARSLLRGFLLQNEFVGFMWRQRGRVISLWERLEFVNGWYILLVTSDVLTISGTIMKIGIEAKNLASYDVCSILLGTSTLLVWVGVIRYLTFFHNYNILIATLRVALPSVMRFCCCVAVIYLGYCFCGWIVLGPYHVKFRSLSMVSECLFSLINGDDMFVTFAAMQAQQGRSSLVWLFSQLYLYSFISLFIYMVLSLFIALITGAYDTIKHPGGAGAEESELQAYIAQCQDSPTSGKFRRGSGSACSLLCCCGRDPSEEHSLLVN
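In this qHTS format, compounds were pin-transferred onto Ca8-dye-loaded TRPML1-DL cells induced with Tet overnight, and intracellular Ca2+ fluorescence was recorded kinetically for 110 s after a 10 s baseline. A subsequent 4uM final 54-4 (EC80) addition followed by a second 110 s read served as the antagonist phase.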
TRHR PAM = allosterically enhances the human TRH receptor; P34981; TRHR cells, fluo-8 calcium fluorescence, EC20 TRH enhancement; enhancement, % at 2 µM; hit rate 0.66% among 360,000; AID 493056; in the data active = enhancement above about 30%
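Enhancer read-out: after compound pinning and an initial kinetic agonist-mode read, an EC20 of TRH (10 nM final) was injected and fluo-8 calcium signal (Ex 480/Em 530) followed at 1 s/cycle for 100 cycles in TRHR-expressing cells.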
TRPV1 agonist = activates the human vanilloid receptor TRPV1; Q8NER1; TRPV1-expressing cells, Fluo-8 calcium influx, agonist mode; activation, % at 8.33 µM; hit rate 0.19% among 320,000; in the data active = activation above about 80%; inconclusive = between about 30% and that limit
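Fluo-8 calcium influx in TRPV1-expressing cells, kinetic read (ex 480/em 520 nm). Compound added and read 3 min for agonist activity, followed by capsaicin at EC20 final and 2 min further read for enhancement.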
TRPV1 potentiator = potentiators of human vanilloid receptor 1 (TRPV1); TRPV1-expressing cells, Fluo-8 calcium influx, capsaicin EC20 potentiation; potentiation, % at 8.33 µM; hit rate 0.02% among 320,000; AID 540277; in the data active = potentiation above about 80%; inconclusive = between about 30% and that limit
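Fluo-8 calcium influx in TRPV1-expressing cells, kinetic read (ex 480/em 520 nm). Compound added and read 3 min for agonist activity, followed by capsaicin at EC20 final and 2 min further read for enhancement.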
TRPML1 inh = blocks the human TRPML1 channel; Q9GZU1; TRPML1-inducible cells, Ca2+ dye fluorescence, FDSS; stronger effect = lower value; inhibition of EC80 agonist-evoked calcium signal; activity change, negative = inhibition, % (no concentration beside the values); hit rate 0.02% among 390,000; in the data active = activity change below about -50%; inconclusive = between about -30% and that limit;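 note: stimulus is agonist 54-4 at its EC80 concentration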
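TRPML1-DL cells, Tet-induced overnight (~16 h, 37 °C) at 1,500 cells/well, were loaded with Ca8 no-wash dye plus quencher for 45-90 min at room temperature. Compounds were pinned during FDSS kinetic reading; agonist 54-4 at EC80 (4 uM final) then added.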
TRHR ag = agonists of human TRH receptor. TRHR cells, calcium flux fluo-8, FDSS agonist mode. activation, % at 2 µM. hit rate 0.18% among 360,000. AID 493084; in the data active = activation above about 30%
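In this calcium-flux screen, cells bearing human TRHR are dye-loaded with fluo-8, baselined for 10 cycles, then exposed to library compounds; positive kinetic calcium responses during the agonist phase mark hits, with TRH as control.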
A number is an active result. A selection: hits, their analogues and other compounds. The true share with any hit is near 0.96%.

How did O=S(=O)(c1cccc(C(F)(F)F)c1)N1CCN(c2nc(-c3ccccc3)nc3ccccc23)CC1 do in these assays?
TRPML1 agonist: inactive

What do the screens show for `CCOc1ccc(C(=O)c2cn(Cc3ccccc3)c3c(F)cc(F)cc3c2=O)cc1`?
TRPML1 agonist: inactive; TRHR PAM: 33; TRPML1 inh: inactive; TRHR ag: inactive

Results for CCCCN(CCCN)c1ccc(Br)cn1 ?
TRPML1 agonist: inactive

What do the screens show for `COc1cccc(C2=CC(c3ccccc3O)NC(C)(C)N2)c1` (stereo not given)?
TRPML1 agonist: inactive

Results for COc1ccc(C)cc1NC(C)C(=O)c1c[nH]c2ccccc12 (stereo not given) ?
TRPML1 agonist: inactive

How did CN1CCN(CC(=O)NC(=O)NC2CCCCC2)CC1 do in these assays?
TRPML1 agonist: inactive; TRHR PAM: inactive; TRPV1 agonist: inactive; TRPV1 potentiator: inactive; TRPML1 inh: inactive; TRHR ag: inactive

Results for CN(C)c1ccc(/C=C/c2cc[n+]([O-])cc2)cc1 ?
TRHR PAM: inactive; TRPV1 agonist: inactive; TRPV1 potentiator: inactive; TRHR ag: 61

What do the screens show for `Cc1cc(C)nc(/N=C(\N)Nc2ccc(OCc3ccccc3)cc2)n1`?
TRPML1 agonist: 81; TRHR PAM: inactive; TRPV1 agonist: inactive; TRPV1 potentiator: inactive; TRPML1 inh: inactive; TRHR ag: 50

How did CN1CCc2c(sc3c2C(=O)NC(c2ccc(OC(=O)c4ccc(C(C)(C)C)cc4)cc2)N3)C1 (stereo not given) do in these assays?
TRPML1 agonist: inconclusive; TRHR PAM: inactive; TRPML1 inh: inactive; TRHR ag: 121

What do the screens show for `COc1ccc(-c2nc3ccc(C)cn3c2NCc2ccc3c(c2)OCO3)cc1`?
TRPML1 agonist: inactive; TRHR PAM: inactive; TRPV1 agonist: 81; TRPV1 potentiator: inactive; TRPML1 inh: inactive; TRHR ag: inactive

How did COc1cc2c(NC3CCN(C(C)C)CC3)nc(N3CCCN(C)CC3)nc2cc1OCCOCCN(C)C do in these assays?
TRPML1 agonist: inactive

How did Cc1c(S(=O)(=O)Nc2ccc(Br)cc2)c(=O)n(C)c(=O)n1C do in these assays?
TRPML1 agonist: inactive; TRHR PAM: 35; TRPV1 agonist: inactive; TRPV1 potentiator: inactive; TRPML1 inh: inactive; TRHR ag: inactive

What do the screens show for `COC(=O)c1cc2n(n1)CCN(Cc1ccccc1Cl)C2=O`?
TRPML1 agonist: inactive; TRHR PAM: 32; TRPV1 agonist: inactive; TRPV1 potentiator: inactive; TRPML1 inh: inactive; TRHR ag: inactive

Results for Cc1cc(C(=O)NC2CCCc3c2cnn3-c2ccc(C)c(C)c2)nc(C)n1 (stereo not given) ?
TRPML1 agonist: inactive; TRHR PAM: inactive; TRPV1 agonist: inactive; TRPV1 potentiator: inactive; TRPML1 inh: inactive; TRHR ag: inactive

How did CCn1cc(C(=O)NCCc2ccccc2)c(=O)c2cc(S(=O)(=O)N3CCOCC3)ccc21 do in these assays?
TRPML1 agonist: inactive; TRHR PAM: inactive; TRPML1 inh: inactive; TRHR ag: inactive

What do the screens show for `CC(C)c1ccc(NC(=O)N2CCOCC2)cc1`?
TRPML1 agonist: inactive; TRHR PAM: inactive; TRPV1 agonist: 95; TRPV1 potentiator: inactive; TRPML1 inh: inactive; TRHR ag: inactive

How did O=[S+]([O-])(c1ccc2c(c1)OCCO2)N1CCN([S+](=O)([O-])c2ccc(F)cc2Cl)CC1 do in these assays?
TRHR PAM: inactive; TRHR ag: inactive

Results for CC(C)C(=O)Nc1ccc(/C=C2\C=Cc3ccccc32)cc1 ?
TRPML1 agonist: inactive

How did O=[N+]([O-])c1ccc(/C=C/c2cc(Cl)nc3ccccc23)cc1 do in these assays?
TRPML1 agonist: inactive

How did Cc1cc(C)c(S(=O)(=O)N2CCN(C(=O)C3COc4ccccc4O3)CC2)c(C)c1 (stereo not given) do in these assays?
TRPML1 agonist: inactive; TRHR PAM: 36; TRPV1 agonist: inactive; TRPV1 potentiator: inactive; TRPML1 inh: inactive; TRHR ag: inactive

Results for Cc1cc(C)n(-c2nc3ccccc3nc2N2CCN(C(=O)c3ccc(Cl)cc3)CC2)n1 ?
TRPML1 agonist: inactive; TRHR PAM: 30; TRPV1 agonist: inactive; TRPV1 potentiator: inactive; TRPML1 inh: inactive; TRHR ag: inactive

What do the screens show for `CC(=O)Oc1ccc(C(=O)Nc2ccc(C3(C#N)CCCC3)cc2)cc1`?
TRPML1 agonist: inactive; TRHR PAM: inactive; TRPV1 agonist: inactive; TRPV1 potentiator: 86; TRPML1 inh: inactive; TRHR ag: inactive

Results for COc1ccc(Cl)cc1S(=O)(=O)N1CCN(S(=O)(=O)c2ccc3c(c2)OCCO3)CC1 ?
TRHR PAM: inactive; TRHR ag: inactive

How did C=CCOc1ccc(/C=C2\SC(N3CCCCC3)=NC2=O)cc1 do in these assays?
TRPML1 agonist: inactive; TRHR PAM: inactive; TRPV1 agonist: 82; TRPV1 potentiator: inactive; TRPML1 inh: inactive; TRHR ag: inactive

How did COC(=O)c1cnn2c1C(=O)N(Cc1cccs1)CC2 do in these assays?
TRPML1 agonist: inactive; TRHR PAM: 34; TRPV1 agonist: inactive; TRPV1 potentiator: inactive; TRPML1 inh: inactive; TRHR ag: inactive

Results for NC(=O)c1ccc(Oc2ccc(Cl)cc2)c([N+](=O)[O-])c1 ?
TRPML1 agonist: inactive; TRHR PAM: inactive; TRPV1 agonist: inactive; TRPV1 potentiator: inactive; TRPML1 inh: inactive; TRHR ag: inactive

What do the screens show for `CC(=O)Nc1ccc(NC(=O)N2CCOCC2)cc1`?
TRPML1 agonist: inactive; TRPML1 inh: inactive

How did CC(C)c1nc(N2CCN(C(=O)c3ccccc3)CC2)c(C#N)c2c1COC(C)(C)C2 do in these assays?
TRPML1 agonist: inactive; TRHR PAM: inactive; TRPV1 agonist: inactive; TRPV1 potentiator: inactive; TRPML1 inh: inactive; TRHR ag: inactive

Results for CS(=O)(=O)N1CCN(Cc2cc3nc(-c4cccc5[nH]ncc45)nc(N4CCOCC4)c3s2)CC1 ?
TRPML1 agonist: inactive

Results for O=C(NCc1ccncc1)c1ccc(Oc2ccccc2)cc1 ?
TRPML1 agonist: inactive; TRHR PAM: inactive; TRPV1 agonist: 91; TRPV1 potentiator: inactive; TRPML1 inh: inactive; TRHR ag: inactive

What do the screens show for `CN(C)c1ccc(/C=C/c2ccc3ccccc3[n+]2[O-])cc1`?
TRPML1 agonist: 107

Results for COc1cc2c(cc1OC)C(c1oc(-c3ccc(-c4cc(Cl)ccc4Cl)o3)cc1C)=NCC2 ?
TRPML1 agonist: inactive

Results for Cc1ccc(N2C(=O)C3N=NN(CC(=O)N4N=C(c5ccccc5)CC4c4ccccc4)C3C2=O)cc1 (stereo not given) ?
TRPML1 agonist: inactive; TRHR PAM: inactive; TRPV1 agonist: inactive; TRPV1 potentiator: 84; TRPML1 inh: inactive; TRHR ag: inactive

What do the screens show for `O=C1NC(=S)SC1=Cc1cccs1`?
TRPML1 agonist: inactive; TRPML1 inh: inactive

How did CCN1C(Br)=CCc2ccccc21 do in these assays?
TRPML1 agonist: inactive

Results for C=CC(=O)N1CCC[C@@H](n2nc(-c3ccc(Oc4ccccc4)cc3)c3c(N)ncnc32)C1 ?
TRPML1 agonist: inactive

How did CN1CCN(C(=O)Nc2ccccc2)CC1 do in these assays?
TRPML1 agonist: inactive; TRHR PAM: inactive; TRPV1 agonist: inactive; TRPV1 potentiator: inactive; TRPML1 inh: inactive; TRHR ag: inactive

From PubChem
